Source: PubChem BioAssay
Only some compounds are listed: those with a hit (about 1.3% of all), similar ones and a draw of the others.
S1P2 blocker: blocks the human S1P2 receptor | cell-based S1P2 antagonist assay, inhibition at 5 uM | O95136 | inhibition, % at 5 µM | 97,000 tested, 0.21% active | AID 736; in the data active = inhibition above about 45%;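 also: CRE beta-lactamase reporter cells expressing human S1P2 stimulated with S1P; 0% = agonist at EC80 alone and 100% = agonist plus reference antagonist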
GALR2 antag: GALR2 (human) receptor antagonism; inhibition, % at 4 µM; 140,000 tested, 0.39% active; O43603; GALR2-expressing cells, antagonist mode; in the data active = inhibition above about 27%;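 also: cells stimulated with galanin 1-16 at roughly its EC80; 0% = agonist challenge control and 100% = basal control without agonist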
Target sequence (O43603 whole entry, looked up): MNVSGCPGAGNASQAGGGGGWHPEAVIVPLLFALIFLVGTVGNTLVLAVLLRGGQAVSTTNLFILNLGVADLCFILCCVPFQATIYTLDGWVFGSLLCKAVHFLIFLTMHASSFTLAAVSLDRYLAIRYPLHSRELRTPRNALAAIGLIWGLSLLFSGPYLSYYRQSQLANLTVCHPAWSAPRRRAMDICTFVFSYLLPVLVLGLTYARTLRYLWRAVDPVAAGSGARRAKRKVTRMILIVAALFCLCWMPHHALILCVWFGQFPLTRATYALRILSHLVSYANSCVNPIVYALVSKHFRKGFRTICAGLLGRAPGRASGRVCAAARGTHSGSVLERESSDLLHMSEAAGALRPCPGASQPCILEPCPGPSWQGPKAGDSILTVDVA
S1P2 agonist: agonists of human S1P2 receptor | activation, % at 4.5 µM | S1P2-expressing cell line, agonist reporter read-out | 97,000 tested, 0.46% active; in the data active = activation above about 16%;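 also: 0% = vehicle low control and 100% = maximal reference agonist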
Calb biofilm kill: kills Candida albicans biofilms; inhibition, % at 6 µM; C. albicans biofilm + clotrimazole, Alamar Blue; 85,000 tested, 0.14% active; AID 834;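 active = inhibition above 20%; inactive = inhibition below 20%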;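 also: preformed 24 hr biofilms exposed to compound for 48 hr; 0% = biofilm without compound and 100% = blank killed by clotrimazole plus chlorhexidine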
Smad3 FoxH1 inh: inhibitors of human Smad3 transcription factor binding | P84022 | TR-FRET Smad3/Dy647-FoxH1 peptide binding, europium anti-His | inhibition, % at 25 µM | 88,000 tested, 0.29% active | AID 630;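 active = compounds that reduce the energy-transfer binding signal between the protein and its labelled peptide by more than half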;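 also: 0% = Smad3 plus labelled peptide maximal FRET and 100% = peptide-only background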
GALR2 agonist: agonists of human galanin receptor 2 (GALR2). O43603. GALR2-expressing cells, agonist activation read-out. activation, % (no concentration beside the values). 140,000 tested, 0.48% active; in the data active = activation above about 5%, passing the limit was not always enough;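 also: 0% = vehicle buffer wells and 100% = reference agonist at full effect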
The depositor's hits bear a star; . = no result given; [ ] = another dose, or the depositor's remark.

SMILES	S1P2 blocker	GALR2 antag	S1P2 agonist	Calb biofilm kill	Smad3 FoxH1 inh	GALR2 agonist
CCn1cc(C(=O)NCc2ccco2)c2cc(OC)c(OC)cc2c1=O	3	-1	11	.	.	2
CC(C)c1ccc(/C=C(\c2nc3ccccc3[nH]2)S(=O)(=O)c2ccccc2)cc1	.	0	.	.	.	-2
COc1ccc(C2CC(c3ccccc3)=NN2c2ccc(N)cc2)cc1 (configuration not stated)	.	14	.	.	.	0
CN1C(=O)CSc2ccc(NC(=O)Nc3ccccn3)cc21	51*	-12	-12	5	1	0
O=c1oc2c(O)c(O)cc3c(=O)oc4c(O)c(O)cc1c4c23	.	6	.	9	98*	0
Nc1nc(SCCC2CCCCC2)c2[nH]cnc2n1	.	.	.	.	12	.
Cc1ccccc1N(C(=O)Cc1c[nH]c2ccccc12)C(C(=O)NC1CCCCC1)c1ccco1 (configuration not stated)	.	17	.	.	.	6.1*
CCCCCn1c(N)c(C#N)c2nc3ccccc3nc21	-12	-9	13	3	10	7.9*
COC(=O)c1ccc(NC(=O)Cn2nc(SC)n(N)c2=S)cc1	.	-3	.	27*	6	0
Cc1cccn2c(=O)c(/C=C(\C#N)C(=O)NC3CCS(=O)(=O)C3)c(N3CCC(C(N)=O)CC3)nc12 (configuration not stated)	.	-4	.	.	.	6.3*
CC(=O)Nc1cc(C(C)(C)C)c(O)c(C(C)(C)C)c1	-2	5	0	68*	-1	0
Cc1cccc(OCCNc2cc(N3CCN(CCO)CC3)ccc2[N+](=O)[O-])c1	.	-5	.	.	.	0
CCCCn1cnc2c([nH]c3ccccc32)c1=O	9	1	-4	5	-9	0
Clc1cccc(Cl)c1CO/N=C/c1c(-c2ccccc2)nc2n1CCS2	-4	-11	-2	.	.	1
CC(C)OC(=O)c1cc2ccccc2[nH]1	-23	0	-5	7	-8	-2
FC(F)(F)c1cccnc1N1CCN(c2ncnc3nc[nH]c23)CC1	.	1	.	29*	-7	0
CC(C)/C=N/Nc1nc(-c2ccc(Br)cc2)cs1	.	15	.	.	.	-2
COc1cccc(C2CN(c3ccc(F)cc3F)N=C2c2cccs2)c1OC (configuration not stated)	-50	-10	44*	8	10	41*
COc1ccc(CN2C(=O)C(O)(CC(=O)c3ccc4c(c3)OCO4)c3ccccc32)cc1OC (configuration not stated)	-37	-9	-1	8	75*	-1
CN(C)c1ccc(O)c2c1CC1CC3[C@@H](N(C)C)C(=O)C(C(N)=O)=C(O)[C@]3(O)C(=O)C1=C2O (some centres not stated)	.	-6	.	25*	55*[fluorescence artefact?]	-1
CC1(C)Cc2c(ccc3ccccc23)C(NNC(=O)c2cccnc2)=N1	19	-13	-7	2	-19	-3
Nc1nc(Br)c2c(F)cccc2c1-c1ccc(F)cc1	-12	5	22*	.	.	7
COC(=O)c1ccc2c(c1)C(C)(C)C(/C=C/c1ccc(OC)c(OC)c1OC)=[N+]2C	48*	-7	-10	8	10	0
CC(C)(C)C1=C(C#N)C(c2ccc3c(c2)OCO3)C(C#N)=C(N)O1 (configuration not stated)	4	1	-4	7	6	-1
COc1ccc(NC(=O)c2sc3cc(C(F)(F)F)cnc3c2-c2cccs2)cc1	15	-6	-2	5	26	0
SMILES	S1P2 blocker	GALR2 antag	S1P2 agonist	Calb biofilm kill	Smad3 FoxH1 inh	GALR2 agonist
COc1ccc(S(=O)(=O)n2nc(-c3cc(OC)c(OC)c(OC)c3)cc2N)cc1OC	.	9	.	-1	-1	0
O=C(CSc1nnc(-c2n[nH]c3ccccc23)n1-c1ccccc1)Nc1ccccc1Cl	.	-6	.	.	.	0
Cc1ccccc1OCC(=O)N/N=C/c1ccc2c(c1)OCCO2	.	-4	.	.	.	0
NS(=O)(=O)c1ccc(NCc2cnc3ccccc3c2)cc1	.	.	.	.	102*	.
CCOC(=O)CC(=O)CSc1nc(C)cc(C)c1C#N	-3	5	-5	7	-16	7.2*
COc1ccc(CCNC(=O)CCn2c(=O)oc3ccccc32)cc1	.	6	.	21*	0	-1
COc1cc(C2C(C#N)=C(N)Oc3c2ccc2ccccc32)ccc1OCC(=O)Nc1ccccc1C (configuration not stated)	20	1	-4	.	.	-1
